biological target: T1, Tyrosyl-tRNA synthetase, putative (Trypanosoma cruzi (strain CL Brener)) (UniProt Q4DSP6); assay: Trypanosoma cruzi tyrosyl tRNA synthetase (TcYRS) SOP; format: functional; parameters: scale not given: direction of the effect not stated beside the values; conditions: 30 µM
T1 sequence (whole entry): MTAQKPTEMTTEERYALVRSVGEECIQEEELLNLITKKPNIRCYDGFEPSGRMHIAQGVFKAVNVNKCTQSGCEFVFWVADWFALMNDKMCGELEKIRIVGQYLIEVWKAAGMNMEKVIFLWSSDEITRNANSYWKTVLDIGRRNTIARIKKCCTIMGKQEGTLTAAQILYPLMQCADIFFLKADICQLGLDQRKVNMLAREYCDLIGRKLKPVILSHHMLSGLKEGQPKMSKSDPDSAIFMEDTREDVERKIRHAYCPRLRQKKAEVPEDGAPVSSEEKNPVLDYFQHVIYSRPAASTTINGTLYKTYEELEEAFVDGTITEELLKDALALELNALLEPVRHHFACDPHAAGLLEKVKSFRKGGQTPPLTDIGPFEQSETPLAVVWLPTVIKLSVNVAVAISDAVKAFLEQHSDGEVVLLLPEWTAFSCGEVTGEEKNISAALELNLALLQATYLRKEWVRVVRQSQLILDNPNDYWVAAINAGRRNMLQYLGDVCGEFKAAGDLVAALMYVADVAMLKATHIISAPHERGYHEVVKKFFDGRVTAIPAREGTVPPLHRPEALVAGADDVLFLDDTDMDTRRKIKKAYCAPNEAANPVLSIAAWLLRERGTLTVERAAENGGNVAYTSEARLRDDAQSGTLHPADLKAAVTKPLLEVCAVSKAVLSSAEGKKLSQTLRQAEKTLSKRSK

| Compound | Percent Effect |
| --- | --- |
| COc1ccccc1CN1CCC2(CC1)CC(Oc1ccccn1)CO2 (stereo not given) | 8.97% |
| CC(C)Nc1nc(N2CCOCC2)nc2c1CN(CC(=O)N(C)C)CC2 | -3.85% |
| c1ccc(CCN2CCN(c3ccc4nncn4n3)CC2)nc1 | 7.32% |
| COc1cccc(CCNC(=O)CN2CCN(C)CC2C)c1 (stereo not given) | 15.8% |
| CC(=O)N1CCC(Oc2ccc(C#N)cn2)CC1 | 12.5% |
| COc1cccc(CCC(=O)N2CCCCC2Cn2cccn2)c1 (stereo not given) | 2.35% |
| Cc1scc(C(=O)N2CCC3(CC(=O)NC3=O)C2)c1-c1ccccc1 (stereo not given) | 9.76% |
| CCc1csc(C2CCCN(C(=O)c3ccc(OC)nn3)C2)n1 (stereo not given) | 14.6% |
| CN(C)S(=O)(=O)c1ccc(CN2CCCC2c2ccccc2)o1 (stereo not given) | 23.5% |
| Clc1cc(CN2CCCC2Cn2cncn2)c2ncccc2c1 (stereo not given) | 6.1% |
| C=C(C)CN(Cc1cccc(O)c1)C1CCC(O)CC1 (stereo not given) | 6.17% |
| CCn1c(N)nc2cc(C(=O)NCc3ccccc3Cl)cnc21 | 17.5% |
| CCOCC1CN(S(C)(=O)=O)Cc2cnn(C)c21 (stereo not given) | 12.5% |
| c1ccc(OC[C@]23COC[C@H]2CN(c2ncccn2)C3)nc1 | 17.5% |
| CCCC(=O)NCc1cc(Br)c(OC)c(OC)c1 | 13.6% |
| CCc1csc(C2CCCN(C(=O)c3ccnc(N(C)C)c3)C2)n1 (stereo not given) | 13% |
| Cc1ccsc1-c1nnc(C2CCN(Cc3ccc(F)cc3)CC2)o1 | 3.9% |
| CC(NC(N)=O)C(=O)N(C)CCCc1cc(-c2ccccc2)no1 (stereo not given) | 6.1% |
| Cc1cccc(C(=O)NCCCN2CCN(c3ccccc3)CC2)c1 | 8.97% |
| CC1CCCCN1CCNC(=O)c1ccn(-c2ccc(F)cc2)n1 (stereo not given) | 23.5% |

| Compound | Percent Effect |
| --- | --- |
| Cc1noc(C)c1CN1CC2(CCN(C(=O)c3cscn3)CC2)CC1=O | 11.1% |
| O=C(NCc1ccccn1)NC1CCOc2ccccc21 (stereo not given) | 28.1% |
| COc1ccc(CN2C[C@@H](OCc3ccccn3)[C@H]3COC[C@H]32)cc1 | 12.8% |
| Cc1cnn(CC2CCCN2Cc2nc3ccccc3nc2C)c1 (stereo not given) | 7.06% |
| Cn1cc(C2CCCN2CCCc2nc(-c3cccs3)no2)cn1 (stereo not given) | -6.17% |
| O=C(Nc1cccc(OCc2ccc(F)cc2)c1)C1COCCO1 (stereo not given) | -3.7% |
| O=C(C1CCCc2[nH]ncc21)N1CCCCCC1 (stereo not given) | 6.17% |
| CN(C)S(=O)(=O)N1CCC(Oc2ccc(C#N)cn2)CC1 | 8.97% |
| O=C(c1cccc2cccnc12)N1CCCN(c2cccnn2)CC1 | 11.8% |
| CC(NC(=O)NCc1cccnc1N1CCCCC1)c1nccs1 (stereo not given) | 14.6% |
| CCS(=O)(=O)c1ccccc1N1CCC(NC(=O)NC2CCCC2)CC1 | 13.4% |
| Cc1nc(CN2CCN(CC(=O)Nc3c(C)cccc3C)CC2)no1 | 18.8% |
| Fc1ccc2c(c1)C(NCc1nnc3n1CCCCC3)CCCO2 (stereo not given) | 8.64% |
| Cc1cc(N2CCN(Cc3ccc(-c4cc[nH]n4)o3)CC2)cc(C)n1 | 13.6% |
| COc1cc(C)nc(N2CCN(C(=O)CCc3cscn3)CC2)n1 | 9.76% |
| O=C(NCC1CC1)[C@H]1CC[C@@H]2[C@@H](CCN2Cc2ccoc2)O1 | 6.17% |
| Cc1noc(C)c1C(=O)N(C)Cc1nc(-c2ccccn2)no1 | 11.1% |
| CNc1nc(CNC(=O)Nc2ccccc2-c2noc(C)n2)cs1 | -4.88% |
| Cc1nnc2n1CCN(C(=O)c1cc(Cl)c[nH]1)C2 | -4.88% |
| CCn1cc2c(n1)CN(CC1CC1)CC2COCC1CC1 (stereo not given) | 8.97% |

Source: ChEMBL document CHEMBL3988442, “University of Dundee, Small-Polar-MMV Screening Library” (2021)
